Results from the supplement of paper PMC9694430.
Where “and” joins values, the source holds several entries; their conditions need not be identical. Identical values can stand only once.

Legend:
Experiment in all cases: thermal shift delta Tm vs DMSO control; higher = stronger stabilization (binding)
Settings in all cases: 12.5 µM; protein concentration 2 µM
LOC_OS01G57100-cb003 = test system: LOC_OS01G57100-cb003
In short: (§1)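 Compounds dissolved in DMSO were added to purified rice kinase domain constructs, which had been expressed in E. coli, for differential scanning fluorimetry. Each well held 19.5 μl of 2 μM kinase in 100 mM potassium phosphate pH 7.5, 150 mM NaCl, 10% glycerol and 5 × SYPRO Orange. Fluorescence was followed from 25°C to 95°C at a rate of 0.05°C/s. Shifts in Boltzmann-fitted melting temperature are triplicate means relative to DMSO-only protein.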

LOC_OS01G60330-cb001 = test system: LOC_OS01G60330-cb001
In short: as §1

LOC_OS01G60700-cb002 = test system: LOC_OS01G60700-cb002
In short: as §1

LOC_OS01G63280-cb003 = test system: LOC_OS01G63280-cb003
In short: as §1

LOC_OS01G67340-cb003 = test system: LOC_OS01G67340-cb003
In short: as §1

LOC_OS01G70970-cb002 = test system: LOC_OS01G70970-cb002
In short: as §1

LOC_OS02G07810-cb001 = test system: LOC_OS02G07810-cb001
In short: as §1

LOC_OS02G08530-cb003 = test system: LOC_OS02G08530-cb003
In short: as §1

LOC_OS02G14120-cb001 = test system: LOC_OS02G14120-cb001
In short: as §1

LOC_OS02G17970-cb001 = test system: LOC_OS02G17970-cb001
In short: as §1

LOC_OS02G45750-cb003 = test system: LOC_OS02G45750-cb003
In short: as §1

LOC_OS02G54510-cb004 = test system: LOC_OS02G54510-cb004
In short: as §1

LOC_OS03G04050-cb001 = test system: LOC_OS03G04050-cb001
In short: as §1

LOC_OS03G12390-cb001 = test system: LOC_OS03G12390-cb001
In short: as §1

LOC_OS03G27990-cb004 = test system: LOC_OS03G27990-cb004
In short: as §1

LOC_OS03G50450-cb001 = test system: LOC_OS03G50450-cb001
In short: as §1

LOC_OS03G50810-cb003 = test system: LOC_OS03G50810-cb003
In short: as §1

LOC_OS04G35114-cb001 = test system: LOC_OS04G35114-cb001
In short: as §1

LOC_OS04G38480-cb003 = test system: T1, LOC_OS04G38480-cb003
T1 sequence (whole entry): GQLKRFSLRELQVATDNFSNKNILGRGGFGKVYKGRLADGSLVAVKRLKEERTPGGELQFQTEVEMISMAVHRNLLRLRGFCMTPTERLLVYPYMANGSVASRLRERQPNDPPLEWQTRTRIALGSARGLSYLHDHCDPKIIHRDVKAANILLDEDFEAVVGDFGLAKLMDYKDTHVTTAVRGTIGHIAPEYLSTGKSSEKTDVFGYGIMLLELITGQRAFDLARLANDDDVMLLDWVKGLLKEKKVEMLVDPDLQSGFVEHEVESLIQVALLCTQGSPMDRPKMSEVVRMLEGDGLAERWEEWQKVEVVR
In short: as §1

LOC_OS04G41100-cb001 = test system: T2, LOC_OS04G41100-cb001
T2 sequence (whole entry): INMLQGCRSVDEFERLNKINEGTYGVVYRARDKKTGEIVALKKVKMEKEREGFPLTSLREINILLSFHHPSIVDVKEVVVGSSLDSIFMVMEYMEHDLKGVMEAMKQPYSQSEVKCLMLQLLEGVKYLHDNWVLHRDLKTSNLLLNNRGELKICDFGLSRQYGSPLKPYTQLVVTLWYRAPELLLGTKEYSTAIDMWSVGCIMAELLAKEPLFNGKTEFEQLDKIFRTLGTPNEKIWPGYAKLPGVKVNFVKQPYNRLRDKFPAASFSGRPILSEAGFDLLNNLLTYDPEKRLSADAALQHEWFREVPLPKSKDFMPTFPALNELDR
In short: as §1

Row | Compound | thermal shift delta Tm (LOC_OS01G57100-cb003) | thermal shift delta Tm (LOC_OS01G60330-cb001) | thermal shift delta Tm (LOC_OS01G60700-cb002) | thermal shift delta Tm (LOC_OS01G63280-cb003) | thermal shift delta Tm (LOC_OS01G67340-cb003) | thermal shift delta Tm (LOC_OS01G70970-cb002) | thermal shift delta Tm (LOC_OS02G07810-cb001) | thermal shift delta Tm (LOC_OS02G08530-cb003) | thermal shift delta Tm (LOC_OS02G14120-cb001) | thermal shift delta Tm (LOC_OS02G17970-cb001) | thermal shift delta Tm (LOC_OS02G45750-cb003) | thermal shift delta Tm (LOC_OS02G54510-cb004) | thermal shift delta Tm (LOC_OS03G04050-cb001) | thermal shift delta Tm (LOC_OS03G12390-cb001) | thermal shift delta Tm (LOC_OS03G27990-cb004) | thermal shift delta Tm (LOC_OS03G50450-cb001) | thermal shift delta Tm (LOC_OS03G50810-cb003) | thermal shift delta Tm (LOC_OS04G35114-cb001) | thermal shift delta Tm (LOC_OS04G38480-cb003) | thermal shift delta Tm (LOC_OS04G41100-cb001)
1 | CC(C)(C)c1nc(-c2ccc(NC(=O)Nc3cccc(C(F)(F)F)c3)c3ccccc23)c2c(N)nccn12 [kira6] | 0.63 °C | 1.17 °C | 0.03 °C | 14.6 °C | 8.45 °C | 0.75 °C | 0.03 °C | 2.22 °C | 2.07 °C | 1.1 °C | 2.31 °C | 9.87 °C | 0.01 °C | 2.25 °C | 7.11 °C | 0.7 °C | 4.91 °C | 3.47 °C | 1.58 °C | -0.01 °C
2 | C=CC(=O)Nc1cccc(Nc2nc(Nc3ccc(Oc4ccnc(C(=O)NC)c4)cc3)ncc2F)c1 | 2.13 °C | 6.9 °C | 1.08 °C | 0.49 °C | 0.92 °C | 1.63 °C | 0.76 °C | 2.72 °C | 6.96 °C | 0.81 °C | 0.72 °C | 1.23 °C | 0.77 °C | 2.55 °C | 0.98 °C | 1.34 °C | 2.61 °C | 2.69 °C | 3.42 °C | 0.73 °C
3 | COc1cc2c(cc1OC)[C@@H]1C(=O)c3ccc4c(c3O[C@@H]1CO2)C=CC(C)(C)O4 [Deguelin] | 1.25 °C | 1.41 °C | 0.73 °C | 0.43 °C | 0.31 °C | 0.2 °C | 0.57 °C | 0.83 °C | 0.97 °C | 1.35 °C | 0.46 °C | -0.02 °C | 0.25 °C | -0.38 °C | 0.07 °C | 0.4 °C | 0.24 °C | 0.63 °C | 1.39 °C | 0.34 °C
4 | CN(c1ncccc1CNc1nc(Nc2ccc3c(c2)CC(=O)N3)ncc1C(F)(F)F)S(C)(=O)=O | 1.74 °C and 1.7 °C | 2.27 °C and 2.55 °C | 0.88 °C and 1.26 °C | 2.29 °C and 3.24 °C | 1.9 °C and 2.14 °C | 6.41 °C and 7.59 °C | 0.34 °C and 0.67 °C | 1.99 °C and 2.23 °C | 4.47 °C and 5.67 °C | 0.58 °C and 1.27 °C | 6.83 °C and 7.06 °C | 1.05 °C and 1.09 °C | 0.54 °C and 0.38 °C | 3.95 °C and 4.88 °C | 2.23 °C and 2.44 °C | 2.36 °C and 2.48 °C | 3.64 °C and 4.1 °C | 4.17 °C and 4.61 °C | 1.77 °C and 2.12 °C | 1.82 °C and 1.92 °C
5 | COc1nccc(-c2c(-c3ccc(F)cc3)ncn2C2CCC(O)CC2)n1 (stereo not given) | 1.45 °C | 1.05 °C | 0.84 °C | 0.44 °C | 0.6 °C | 0.09 °C | 0.67 °C | 0.39 °C | -0.37 °C | 0.65 °C | 0.57 °C | -0.06 °C | 0.08 °C | 0.08 °C | 0.19 °C | 0.52 °C | 0.48 °C | 0.56 °C | 1.13 °C | 0.51 °C
6 | COc1cccc(-n2c(=O)[nH]c3cc(Cl)n(-c4ccc(-c5cccc(OC)c5O)cc4)c3c2=O)c1 | 1.57 °C | 1.05 °C | 0.6 °C | 0.13 °C | 0.2 °C | 0.23 °C | 0.79 °C | 0.98 °C | 0.81 °C | 0.69 °C | 0.85 °C | 0.06 °C | 0.3 °C | 0.12 °C | 0.42 °C | 0.22 °C | 0.35 °C | 0.59 °C | 1.27 °C | 0.29 °C
7 | O=C1Nc2ccc(I)cc2/C1=C/c1cc(Br)c(O)c(Br)c1 | 7.97 °C | 7.94 °C | 2.48 °C |  |  | 2.79 °C | 3.4 °C | 4.19 °C | 5.66 °C | 3.87 °C | 0 °C | 1.04 °C | 0.81 °C | 6.08 °C | 2.06 °C | 1.49 °C | 4.01 °C | 1.76 °C | -0.73 °C | 0.75 °C
8 | CC(C)Oc1ccc(-c2nn([C@@H](C)c3oc4ccc(F)cc4c(=O)c3-c3cccc(F)c3)c3ncnc(N)c23)cc1F | 1.03 °C | 1.25 °C | 0.79 °C | 0.47 °C | 0.6 °C | 0.55 °C | -0.1 °C | 0.12 °C | 1.41 °C | 1.06 °C | -0.54 °C | 0.17 °C | 0.23 °C | -0.28 °C | 0.5 °C | -0.25 °C | 0.13 °C | 1.09 °C | 1.36 °C | 0.19 °C
9 | C[C@@H]1CN(CC(=O)Nc2ccc3c(c2)Cc2cccc(-c4cc(=O)cc(N5CCOCC5)o4)c2S3)C[C@H](C)O1 | 1.01 °C | 0.66 °C | 0.34 °C | 0.3 °C | 0 °C | -0.1 °C | 0.97 °C | 0.73 °C | 0.18 °C | 0.49 °C | 0.27 °C | -0.11 °C | 0.02 °C | 0.37 °C | -0.04 °C | 0.03 °C | 0.14 °C | 0.37 °C | -0.13 °C | 0.23 °C
10 | Cc1[nH]c(/C=C2\C(=O)Nc3ccc(S(=O)(=O)N(C)c4cccc(Cl)c4)cc32)c(C)c1C(=O)N1CCN(C)CC1 | 1.03 °C | 5.91 °C | 0.86 °C | -0.04 °C | -0.53 °C | 0.47 °C | -0.12 °C | 3.7 °C | 8.19 °C | -0.27 °C | 0 °C | 0.59 °C | 0.42 °C | 2.96 °C | 0.14 °C | -0.1 °C | 0 °C | 7.25 °C | 5.89 °C | 0.68 °C
11 | O=c1[nH]nc(Sc2ncc([N+](=O)[O-])s2)n1-c1ccc2c(c1)OCCO2 | 6.97 °C | 0 °C | 4.73 °C |  | -6.49 °C | -7.96 °C | 1.41 °C | 1.83 °C |  | 3.38 °C | 1.36 °C | -0.1 °C | 0.22 °C | -1.14 °C | 0.03 °C | 0.84 °C | -0.33 °C | 0.5 °C | 3.06 °C | -0.54 °C
12 | Cc1ccc(C(=O)Nc2ccc(CN3CCN(C)CC3)c(C(F)(F)F)c2)cc1C#Cc1cnc2[nH]ncc2c1 [GZD824 Dimesylate] | 1.83 °C | 4.46 °C | 1.12 °C | 16.6 °C | 2.51 °C | 5.22 °C | 0.8 °C | 3.54 °C | 4.33 °C | 0.61 °C | 10.6 °C |  | 0.96 °C | 3.54 °C | 1.61 °C | 1.08 °C | 6.3 °C | 1.99 °C | 1.28 °C | 2.67 °C
